# Assay outcomes: PubChem BioAssay, The Scripps Research Institute Molecular Screening Center
# Wee1 stabilizer – Wee1 degradation inhibitors, primary screen, cell-based, HeLa, Wee1K328M-luciferase, luminescence | Wee1-like protein kinase (Homo sapiens), P30291 | HeLa Luc-Wee1K328M stability; 100% = proteasome inhibitor MG132 effect | reporter increase, % at 5 µM | 220,000 tested, 1.2% active;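 active = activation above the mean of all tested compounds plus 3 SD, set per screening run, cut at about 8.8% in these data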;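 also: cells exposed to compound for 20 h before luminescence read; 0% = DMSO alone and 100% = MG132 at 30 µM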
# hgDAF-12 ag – H. glycines DAF-12 receptor agonists, primary screen, cell-based, luminescence, HEK293, GAL4 fusion, UAS-luciferase; Nuclear hormone receptor DAF-12 (Heterodera glycines), GAL4 fusion; HEK293 GAL4-hgDAF12 UAS-luciferase reporter, agonist luminescence; normalized to butyrate control; activation, % at 6.8 µM; 370,000 tested, 1.8% active; AID 687014, 2013;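 active = activation above a cutoff set at the mean of all screened compounds plus 3 SD, cut at about 10% in these data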;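 also: 0% = DMSO wells and 100% = sodium butyrate wells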
# ssDAF12 agonist – S. stercoralis DAF-12 nuclear receptor activators, primary screen, cell-based, luminescence, HEK293, GRIP1 co-expression, lit1-tk-luc; Nuclear hormone receptor DAF-12 (Strongyloides stercoralis); HEK293 ssDAF-12/GRIP1 lit1-tk-luc reporter; % of 3 µM dafachronic acid response; activation, % at 6.8 µM; 370,000 tested, 1% active;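 active = activation above the mean over all tested compounds plus 3 SD, cut at about 0.9% in these data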;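 also: 0% = DMSO-only wells and 100% = 3 µM delta7-dafachronic acid wells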
# hcDAF12 agonist – H. contortus DAF-12 nuclear receptor activators, primary screen, cell-based, luminescence, HEK293, lit1-tk-luc reporter; AID 652067, 2013; HEK293 hcDAF-12 lit1-tk-luc reporter; 0% DMSO, 100% Δ7-dafachronic acid; 370,000 tested, 1.4% active; activation, % at 6.8 µM;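 active = activation above the mean of all tested compounds plus 3 SD, cut at about 5.5% in these data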;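 also: 100% = response to 3 µM Δ7-dafachronic acid high control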
# DAX1 inh-1 – DAX1 (NR0B1) inhibitors, primary screen, cell-based, HEK293, Gal4-DAX1, luciferase luminescence; HEK293 Gal4-DAX1 luciferase reporter; inhibition, % at 6.75 µM; 340,000 tested, 0.99% active;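 active = inhibition above the mean over all tested compounds plus 3 SD, cut at about 4.2% in these data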;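 also: 0% = DAX1-transfected cells with DMSO and 100% = empty-vector control cells with DMSO; inhibition shows as a rise in luminescence from relieved DAX1 repression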
# Target sequence (P51843 207-470 limits assumed): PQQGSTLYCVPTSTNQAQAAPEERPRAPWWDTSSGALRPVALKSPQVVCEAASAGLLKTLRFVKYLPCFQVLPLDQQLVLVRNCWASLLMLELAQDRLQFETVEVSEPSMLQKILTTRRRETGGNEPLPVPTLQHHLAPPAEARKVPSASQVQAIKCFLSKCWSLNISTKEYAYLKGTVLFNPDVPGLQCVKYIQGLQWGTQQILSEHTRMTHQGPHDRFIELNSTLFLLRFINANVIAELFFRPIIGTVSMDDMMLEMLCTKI
# DAX1 inh-2 – DAX1 (NR0B1) inhibitors on StAR promoter, primary screen, cell-based, luminescence, SF-1 (NR5A1), full-length DAX-1; HEK293T StAR-luciferase reporter, SF-1/DAX-1 repression relief; inhibition, % at 6.8 µM; 370,000 tested, 1.1% active;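 active = inhibition above the mean over all tested compounds plus 3 SD, cut at about 3.6% in these data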;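 also: 0% = DAX-1 cells with DMSO and 100% = cells lacking DAX-1 with DMSO; higher inhibition means more luminescence from relief of DAX-1 repression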
# DAX1 conf – DAX1 (NR0B1) inhibitors relieving SF-1 repression, confirmation, cell-based, luminescence, HEK293T, full-length DAX-1, SF-1 activated StAR promoter. shares compounds with DAX1 inh-2. HEK293T StAR-promoter luciferase reporter, SF-1/DAX-1 repression. inhibition, % at 6.8 µM. 2,400 tested, 87% active;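 active = inhibition above the average of every tested compound plus 3 SD, cut at about 3.8% in these data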;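 also: 0% = DAX-1 cells with DMSO and 100% = no DAX-1 control cells with DMSO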
# SF1 AF2mut Luc – StAR reporter signal changes without DAX1, counter-screen for DAX1 inhibitor project, cell-based, luminescence, AF-2 mutant SF-1, transactivation; shares compounds with DAX1 inh-2; HEK293 StAR-luciferase, SF-1 AF2 mutant; inhibition, % at 6.8 µM; 2,400 tested, 78% active;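 active = inhibition above the mean of all tested compounds plus 3 SD, cut at about 3% in these data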;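 also: 0% = DAX-1 transfected cells with DMSO and 100% = cells without DAX-1 with DMSO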
# Active calls of the source: *; · = no result shown. The list is not random: actives were taken first. Their share in the collection is about 4.6%.
SMILES,Wee1 stabilizer,hgDAF-12 ag,ssDAF12 agonist,hcDAF12 agonist,DAX1 inh-1,DAX1 inh-2,DAX1 conf,SF1 AF2mut Luc
Cc1cs/c(=N/C(=S)Nc2ccccc2)n1C,0,13*,0.9*,2,3,5.6*,12*,5.8*
Cc1ccc(C)c(N2CCN(Cc3nnnn3C3CCCCC3)CC2)c1,0,-4,-1,-2,-1,-1,·,·
CCSc1nnc(CSc2ncccn2)n1C,-2,-3,-2,-1,-1,0,·,·
Cc1cc2nc(N3CCN(C(=O)c4ccco4)CC3)sc2cc1C,·,2,-1,-1,1,3,·,·
CCOc1ccccc1N1CC(C(=O)NCCC2=CCCCC2)CC1=O (configuration not stated),·,9,-1,4,2,5.2*,4.1*,3.3*
O=C(N/N=C/c1ccccc1C(=O)O)c1ccncc1,·,-1,-1,-2,1,0,·,·
Cc1cc(C)cc(Cn2cc(CN3CC(N4CCSCC4)CS3(=O)=O)nn2)c1 (configuration not stated),·,-1,-1,1,·,-1,·,·
COC(=O)C1CCN(C(=O)COC(=O)/C=C/c2ccc(O)c(OC)c2)CC1,·,-2,0,1,0,8.5*,0,-1
COc1ccc(NC(=O)c2cc(C3CCCCN3S(=O)(=O)c3ccc(C#N)cc3)on2)c(C)c1 (configuration not stated),·,-4,-1,-2,·,-1,·,·
Cc1c(C(=O)OCC(=O)NCc2ccco2)oc2ccccc12,·,2,-1,-2,1,4.5*,1,1
CCOC(=O)N1CCN(C(=O)c2cc(COc3c(F)cccc3F)on2)CC1,·,12*,1,3,1,7.8*,8.9*,5.7*
Cc1ccc(C(=O)Nc2ccc(Cl)cc2C)c(Cl)c1,1,12*,0,5,1,6.7*,7.2*,5.4*
Cc1ccc([C@H]2C[C@@H](O)[C@H](n3cc(-c4ccc(F)cc4)nn3)CN2C(=O)c2cccs2)cc1,·,1,-1,-1,1,-1,·,·
CC(C)c1ccc(/C=C2\SC(=O)N(CC(=O)NCCCn3ccnc3)C2=O)cc1,·,11*,0,3,1,6.8*,6.2*,6.5*
CCCC(=O)NCc1nc2ccccc2n1C,2,0,-1,1,0,0,·,·
Nc1cc(Cl)ccc1C(=O)OCC(=O)NCc1cccs1,·,5,0,2,0,0,·,·
O=C(Nc1ccc2ccccc2c1)c1cnccn1,6,11*,1,6.4*,2,5.5*,14*,7.9*
Cc1ccc(OCC(=O)Nc2ccc(Cl)cc2)c([N+](=O)[O-])n1,·,11*,0,1,3,6.2*,10*,7.5*
O=C(c1cc(COc2c(F)cccc2F)on1)N1CCCCCC1,·,6,0,1,0,4.8*,4.6*,3.0*
COc1ccccc1NS(=O)(=O)c1ccc(C)c(NS(=O)(=O)c2cc(NC(C)=O)ccc2OC)c1,·,-1,-2,-1,-1,0,·,·
CCNC(=O)C1CCCN(C(=O)c2ccccc2OC(F)(F)F)CC1 (configuration not stated),·,1,1,-1,·,0,·,·
CCCCOC(=O)C1C2CCC(O2)C1C(=O)OCC (configuration not stated),·,0,-1,2,0,1,·,·
Cc1ccc(N2CCN(C(=O)c3ccccc3NC(=O)C3CC=CCC3C(=O)O)CC2)cc1 (configuration not stated),0,-2,-1,0,3,0,·,·
O=C(c1cccs1)N1CCN(C(=O)c2cn(-c3ccccc3)nc2-c2ccccc2)CC1,·,7,0,1,1,7.7*,5.8*,3.4*
CC(=O)Nc1nc(-c2ccc(-c3ccccc3)cc2)cs1,·,4,-1,1,2,4.5*,5.9*,4.5*
SMILES,Wee1 stabilizer,hgDAF-12 ag,ssDAF12 agonist,hcDAF12 agonist,DAX1 inh-1,DAX1 inh-2,DAX1 conf,SF1 AF2mut Luc
Cc1nc(NS(=O)(=O)c2ccccc2)sc1C(C)(C)C,1,-4,-2,3,2,0,·,·
Clc1ccccc1CSc1cnnc2ccccc12,·,6,-1,2,1,5.3*,3,1
CC(=O)Nc1ccccc1NC(=O)C/C(C)=N/NC(=O)c1ccccn1,1,10,0,7.5*,1,4.6*,2,3.4*
Nc1ccc(CSc2ccc(Cl)cc2)c(Cl)c1,·,11*,0,3,3,7.3*,13*,7.6*
NC(=O)CC[C@H](NC(=O)c1ccc(F)cc1)C(=O)OCC(=O)Nc1c(F)c(F)c(F)c(F)c1F,2,9,-1,0,0,0,·,·
CC1(C(=O)Nc2ccc(Cl)cc2)Cc2c(-c3ccc4c(c3)OCO4)ccnc2O1 (configuration not stated),·,-1,-1,-2,·,-1,·,·
Cc1cccc(C)c1OCc1cc(C(=O)N2CCC(C3CCCCC3)C2)no1 (configuration not stated),·,10,0,1,2,4.7*,5.0*,4.0*
O=C(OCC(=O)N1CCCCCC1)c1ccccc1Br,·,12*,0,5.7*,2,4.5*,10*,5.3*
COc1cc(Cl)ccc1OCc1cc(C(=O)N2C[C@@H]3CCC[C@H]2C3)no1,·,9,0,4,1,5.2*,7.5*,4.9*
CCC(C)Sc1ccc([C@H]2N[C@@](Cc3ccccc3)(C(=O)OC)[C@H]3C(=O)N(CC)C(=O)[C@@H]23)cc1OC (some centres not stated),·,0,-1,0,0,0,·,·
COc1cc(/C=C2\SC(=S)N(CCCCC(=O)O)C2=O)ccc1OS(=O)(=O)c1ccc(C)cc1,·,-4,-1,0,1,5.9*,6.2*,5.8*
